Bioassay records as filed in PubChem BioAssay.
GLD-1 TGE inh: GLD-1-TGE RNA interaction inhibition (C. elegans); Q17339; purified GLD-1 + fluorescein TGE RNA, fluorescence polarization; inhibition, % at 5.96 µM; hit rate 0.44% among 320,000;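 active = percent inhibition above a per-plate cutoff, the plate mean of test compounds plus 3 SD, cut at about 30% in these data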;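 note: 0% = DMSO wells with GLD-1 and probe and 100% = wells lacking GLD-1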
EBV gp42 block: blocks Epstein-Barr virus glycoprotein 42 binding | hit rate 0.42% among 220,000 | Q1HVG2 | AID 1085 | inhibition, % (tested at 21.74 µM) | Fluorescence polarization binding assay, mP read-out; in the data active = inhibition above about 50%
LANA-H2A inh: blocks KSHV LANA binding to histone H2A/H2B; Q9QR71; cell-free LANA-H2A/H2B peptide, fluorescence polarization; inhibition, % (no concentration beside the values); hit rate 0.6% among 320,000; in the data active = inhibition mostly above about 10%, no sharp cut-off; inactive = mostly below about 6.7%
C-LANA FP: blocks KSHV LANA C-terminal domain binding to DNA; MBP-C-LANA/FAM-LBS DNA binding, fluorescence polarization; inhibition, % at 9 µM; hit rate 0.078% among 340,000;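 active = highest replicate inhibition at or above 60% at 9 µM, even if other replicates fall short; inactive = all replicates below 60% inhibition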;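 note: 0% = neutral control wells and 100% = 4 µM acridine orange control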
Keap1 Nrf2 FP: inhibitors of human Keap1-Nrf2 protein-protein interaction; inhibition, % at 9.4 µM; Keap1 Kelch-Nrf2 peptide fluorescence polarization, 1536-well; Q14145; hit rate 0.15% among 340,000; in the data active = inhibition above about 12%;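 note: human Keap1 Kelch domain with fluorescein labeled Nrf2 9mer peptide probe; 0% = neutral control wells and 100% = peptide positive control; higher means more block of Keap1 binding to Nrf2 peptide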
E coli Lon inh: inhibitors of E. coli Lon protease; hit rate 0.42% among 360,000; P0A9M0; inhibition, % at 7.94 µM; AID 602123; purified E. coli Lon protease, fluorescence polarization; in the data active = inhibition above about 13%, passing the limit was not always enough;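 note: 0% = enzyme with probe and DMSO and 100% = no enzyme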
Target sequence (P0A9M0 whole entry, looked up): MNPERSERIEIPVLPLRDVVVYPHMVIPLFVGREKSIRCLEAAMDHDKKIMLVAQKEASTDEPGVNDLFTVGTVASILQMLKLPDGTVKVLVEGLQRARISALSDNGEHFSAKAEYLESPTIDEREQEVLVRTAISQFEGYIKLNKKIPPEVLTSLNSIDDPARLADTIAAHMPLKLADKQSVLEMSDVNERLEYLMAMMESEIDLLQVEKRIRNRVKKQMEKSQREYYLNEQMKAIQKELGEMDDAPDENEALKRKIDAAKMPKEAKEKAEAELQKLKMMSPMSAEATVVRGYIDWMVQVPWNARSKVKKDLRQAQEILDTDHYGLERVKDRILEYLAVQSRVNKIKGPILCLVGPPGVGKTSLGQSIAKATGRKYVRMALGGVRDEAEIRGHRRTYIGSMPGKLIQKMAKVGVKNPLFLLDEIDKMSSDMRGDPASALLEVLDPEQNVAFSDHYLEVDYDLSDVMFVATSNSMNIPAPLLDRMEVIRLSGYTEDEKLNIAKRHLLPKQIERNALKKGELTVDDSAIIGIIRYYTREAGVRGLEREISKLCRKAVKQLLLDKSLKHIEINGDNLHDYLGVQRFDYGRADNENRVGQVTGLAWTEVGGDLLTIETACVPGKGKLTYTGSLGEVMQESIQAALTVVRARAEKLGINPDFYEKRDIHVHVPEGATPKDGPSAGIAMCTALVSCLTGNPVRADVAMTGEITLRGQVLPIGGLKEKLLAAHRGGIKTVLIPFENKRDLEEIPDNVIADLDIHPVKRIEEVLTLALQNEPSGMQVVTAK
An asterisk follows results filed as active. In the library only some 1.5% were active in any assay of this set; here they are far more common.

Results for CCCc1cc(=O)[nH]c(SCC(=O)Nc2cccc(S(=O)(=O)N3CCOCC3)c2)n1 ?
GLD-1 TGE inh: 3.2; LANA-H2A inh: 1.9; C-LANA FP: -0.7; Keap1 Nrf2 FP: -5.4; E coli Lon inh: 2.0

Results for O=C(COc1ccccc1)Nc1nccs1 ?
GLD-1 TGE inh: 11.3; EBV gp42 block: -8.9; LANA-H2A inh: 28.2*; C-LANA FP: 0.3; Keap1 Nrf2 FP: -3.5; E coli Lon inh: -1.3

What do the screens show for `CC1CN(c2nc3ccccc3nc2C(C#N)C(=O)NCc2ccc3c(c2)OCO3)CC(C)O1` (stereo unspecified)?
GLD-1 TGE inh: 0.9; EBV gp42 block: 70.7*; LANA-H2A inh: 3.6; C-LANA FP: 2.8; Keap1 Nrf2 FP: -0.7; E coli Lon inh: 0.9

How did CCN(CC)S(=O)(=O)c1ccc(NC(=O)c2cnccn2)cc1 do in these assays?
GLD-1 TGE inh: 3.5; LANA-H2A inh: -0.2; C-LANA FP: -0.1; Keap1 Nrf2 FP: 1.4; E coli Lon inh: -4.2

How did Cn1cccc1CC(=O)NNC(=O)Nc1cccc(Cl)c1 do in these assays?
GLD-1 TGE inh: -2.1; EBV gp42 block: -6.8; LANA-H2A inh: -2.0; C-LANA FP: -1.5; Keap1 Nrf2 FP: -4.5; E coli Lon inh: 2.3

Results for COc1ccc2nc(CCN(C)C(=O)C3CCC(=O)N(Cc4cccc(F)c4)C3)[nH]c2c1 (stereo unspecified) ?
GLD-1 TGE inh: 0.1; LANA-H2A inh: 3.3; C-LANA FP: 0.4; Keap1 Nrf2 FP: 3.6; E coli Lon inh: -1.5

How did O=C(c1ccc(O)cc1)c1ccc(C(=O)c2ccc(O)cc2)cc1 do in these assays?
GLD-1 TGE inh: 2.5; EBV gp42 block: 6.8; LANA-H2A inh: 13.5*; C-LANA FP: -1.5; Keap1 Nrf2 FP: -2.9; E coli Lon inh: -4.5

How did CCOc1ccc(N(C)S(=O)(=O)c2ccc(-c3ccc(=O)[nH]n3)s2)cc1 do in these assays?
GLD-1 TGE inh: -10.9; LANA-H2A inh: 15.1*; C-LANA FP: 1.2; Keap1 Nrf2 FP: -2.3; E coli Lon inh: -7.6

How did CN(CCO)c1cnccn1 do in these assays?
GLD-1 TGE inh: -2.2; EBV gp42 block: 13.0; LANA-H2A inh: 14.3*; C-LANA FP: 2.1; Keap1 Nrf2 FP: 2.2; E coli Lon inh: -4.7

What do the screens show for `Cc1ccc(-n2c(C)cc(C(=O)CN3CCOCC3)c2C)cc1C`?
GLD-1 TGE inh: 2.3; EBV gp42 block: -9.8; LANA-H2A inh: 1.4; C-LANA FP: -2.3; Keap1 Nrf2 FP: -4.6; E coli Lon inh: 0.8

What do the screens show for `CC(C)C[C@@H](CNCC(=O)[C@H](CC(C)C)NC(=O)c1[nH]cnc1C(=O)N[C@@H](C)CN)NC(=O)c1nc[nH]c1C(=O)N[C@@H](CC(=O)O)C(=O)O`?
C-LANA FP: 1.7; Keap1 Nrf2 FP: -3.9; E coli Lon inh: 7.4

How did COC(=O)c1sccc1NC(=O)Nc1ccccc1F do in these assays?
GLD-1 TGE inh: 4.3; EBV gp42 block: -5.8; LANA-H2A inh: 12.2*; C-LANA FP: -0.6; Keap1 Nrf2 FP: 1.2; E coli Lon inh: -19.1

How did CCNCC(=O)N1c2ccccc2CCc2ccc(NC(C)=O)cc21 do in these assays?
GLD-1 TGE inh: -3.0; EBV gp42 block: -12.8; LANA-H2A inh: -5.4; C-LANA FP: -0.2; Keap1 Nrf2 FP: -2.4; E coli Lon inh: 3.2

How did Cc1ccc(-c2noc(C3CCCN(C(=O)c4cccc(F)c4)C3)n2)cc1 (stereo unspecified) do in these assays?
GLD-1 TGE inh: -9.7; LANA-H2A inh: 16.2*; C-LANA FP: 0.6; Keap1 Nrf2 FP: -6.8; E coli Lon inh: -0.2

Results for Cc1nn(-c2ccccc2)c(N2CCCC2)c1/C=C1\N=C(c2ccccc2)OC1=O ?
GLD-1 TGE inh: -3.9; EBV gp42 block: 116.8*; LANA-H2A inh: 3.7; C-LANA FP: -1.4; Keap1 Nrf2 FP: 3.7; E coli Lon inh: -2.0

How did O=C(CSc1ccsc1[N+](=O)[O-])Nc1cccc(F)c1 do in these assays?
EBV gp42 block: 61.7*; C-LANA FP: 10.1; Keap1 Nrf2 FP: -1.3; E coli Lon inh: -5.0

What do the screens show for `Cc1nnsc1C(=O)Nc1cccc(Cl)c1`?
GLD-1 TGE inh: -1.8; EBV gp42 block: -5.7; LANA-H2A inh: 24.6*; C-LANA FP: 0.9; Keap1 Nrf2 FP: -3.9; E coli Lon inh: -1.9

What do the screens show for `Cc1cc2nc(C3CCCCC3)c(Cc3cccc(Cl)c3)n2c(C)c1Br`?
E coli Lon inh: -9.7

Results for CN(C)c1ccnc2sc(C(=O)NCc3ccccc3)c(N)c12 ?
GLD-1 TGE inh: 1.3; EBV gp42 block: -27.3; LANA-H2A inh: 1.0; C-LANA FP: -0.6; Keap1 Nrf2 FP: -3.3; E coli Lon inh: 7.6

How did COc1ccccc1NC(=O)C1(c2ccccc2)CCCC1 do in these assays?
GLD-1 TGE inh: 12.7; EBV gp42 block: -10.4; LANA-H2A inh: -2.7; C-LANA FP: 0.7; Keap1 Nrf2 FP: 3.2; E coli Lon inh: 0.2

What do the screens show for `COC(=O)c1cc(NC(=O)c2cccc(Cl)c2)c(=O)oc1/C=C/Nc1cc(C)cc(C)c1`?
GLD-1 TGE inh: -80.4; EBV gp42 block: 155.6*; LANA-H2A inh: -2.0

Results for CCOC(=O)C1=C(C)NC(C)=C(C(=O)OCC)C1C(=O)OCC(=O)N(C)C1CCS(=O)(=O)C1 (stereo unspecified) ?
GLD-1 TGE inh: -1.1; EBV gp42 block: 3.2; LANA-H2A inh: 19.6*; C-LANA FP: -0.2; Keap1 Nrf2 FP: 1.5; E coli Lon inh: 2.0

Results for COc1ccccc1NS(=O)(=O)c1ccc(C(=O)N2CC(C)OC(C)C2)cc1 (stereo unspecified) ?
GLD-1 TGE inh: 0.7; LANA-H2A inh: 19.8*; C-LANA FP: 0.8; Keap1 Nrf2 FP: -0.7; E coli Lon inh: -0.6

What do the screens show for `Cc1cc(C)n(CC(=O)NNC(=O)CCNC(=O)c2ccccc2Cl)n1`?
GLD-1 TGE inh: 0.8; LANA-H2A inh: 0.8; C-LANA FP: 0.5; Keap1 Nrf2 FP: 2.2; E coli Lon inh: 3.1

How did CCOC(=O)c1cc(-c2ccc(/C=C3/C(=O)NC(=O)C(C#N)=C3C)o2)ccc1Cl do in these assays?
GLD-1 TGE inh: 42.2*; EBV gp42 block: 106.0*; LANA-H2A inh: 5.9; C-LANA FP: 24.7; Keap1 Nrf2 FP: -2.4; E coli Lon inh: -23.0

Results for COc1ccc(Cn2c3ccc(OC)cc3c3nc4ccccc4nc32)cc1 ?
GLD-1 TGE inh: 4.6; EBV gp42 block: 66.7*; LANA-H2A inh: 8.9; C-LANA FP: 6.9; Keap1 Nrf2 FP: 1.9; E coli Lon inh: 2.2

Results for COc1ccc(N2CCN(C(=O)c3ccc(N4C(=O)NC5CC4(C)Oc4ccccc45)cc3)CC2)cc1 (stereo unspecified) ?
GLD-1 TGE inh: 3.1; EBV gp42 block: -10.8; LANA-H2A inh: 3.6; C-LANA FP: 0.8; Keap1 Nrf2 FP: 1.6; E coli Lon inh: 5.7

How did Cc1ccc(C(=O)NC(CCc2ccccc2)C(=O)O)cc1 (stereo unspecified) do in these assays?
C-LANA FP: 1.7; Keap1 Nrf2 FP: 3.6; E coli Lon inh: -11.0

Results for COc1ccc(-c2nnc(SCC(=O)N3CCN(c4ccccc4)CC3)o2)cc1OC ?
GLD-1 TGE inh: 7.0; EBV gp42 block: -15.9; LANA-H2A inh: -7.2; C-LANA FP: 1.8; Keap1 Nrf2 FP: -2.6; E coli Lon inh: 3.5

Results for O=C(NC12CC3CC(CC(C3)C1)C2)c1ccc(-c2ccc(Cl)cc2)o1 ?
GLD-1 TGE inh: -4.2; EBV gp42 block: -22.6; LANA-H2A inh: 3.4; C-LANA FP: -0.7; Keap1 Nrf2 FP: 1.2; E coli Lon inh: -8.7

What do the screens show for `CC(=O)n1nc2nc(C)cc(C)c2c1N`?
GLD-1 TGE inh: 0.8; EBV gp42 block: -14.1; LANA-H2A inh: 4.8; C-LANA FP: 1.4; Keap1 Nrf2 FP: -2.4; E coli Lon inh: 0.6
